NSD2 inh – blocks human histone methyltransferase NSD2. O96028. NSD2 peptide methylation, AlphaScreen, 120 min. inhibition, % at 12.5 µM. 310,000 tested, 0.54% active. AID 743445; in the data active means inhibition above about 50%
CASP6 VEID inh – blocks human caspase-6 cleavage activity | purified caspase-6, Z-VEID-R110 cleavage fluorescence | inhibition, % at 12.5 µM | 350,000 tested, 0.53% active;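 active means mean inhibition across replicates at least about 35%, with every replicate also reaching that limit, limit read from the data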;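 further: 0% = median of neutral control wells and 100% = no fluorescence left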
RAD52 inh – RAD52 (human) annealing inhibition. recombinant RAD52 DNA annealing, FRET fluorescence. 360,000 tested, 0.46% active. P43351. inhibition, % at 18.7 µM;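 active means every replicate showing at least 50% inhibition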
MLL AF4-AF9 inh – inhibitors of human MLL-AF4/AF9 interaction; P42568; AlphaScreen, biotin-AF4 peptide binding to FLAG-AF9; inhibition, % at 10 µM; 350,000 tested, 0.47% active; AID 651704;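 active means every replicate reaching a set inhibition limit, whatever the replicate mean, cut at about 25% in these data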;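 further: 0% = plate neutral control median and 100% = total signal loss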
Ecoli rRNA inh – inhibits bacterial ribosomal RNA function over humanized ribosomes | E. coli WT GFP vs humanized-ribosome RFP mutants, fluorescence, 24 h; active compounds read low; DMSO median 0, no signal -100 | GFP signal change (wild-type ribosome), % (concentration not given with the values) | 350,000 tested, 1.6% active;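 active means significant combined selectivity score with lowered wild-type GFP, culture density cut under 30%, mutant RFP and density less affected; inactive means any of these conditions unmet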
Numbers without * were called inactive; ? = inconclusive; · = no result shown; ! = not active in a repeat. The list is not random: actives were taken first. Their share in the collection is about 2.5%.

SMILES	NSD2 inh	CASP6 VEID inh	RAD52 inh	MLL AF4-AF9 inh	Ecoli rRNA inh
CCC(=O)N1CC[C@@H]2[C@@H](CO)Nc3ccc(-c4ccc(F)cc4)cc3[C@@H]21	·	0	12	2	-3
O=C(N/N=C/c1cccc([N+](=O)[O-])c1)c1cc(-c2ccc3c(c2)OCO3)n[nH]1	-1	-1	4	·	-12
CCCOc1ccc(N2C(=O)CC(SCCc3nc4ccccc4[nH]3)C2=O)cc1 (centres undefined)	1	0	-2	0	-31*
Cc1ccccc1CC1(CO)CCCN(Cc2ccccc2Cl)C1 (centres undefined)	0	-1	-35	-6	-28*
CC(/C=C1\SC(=S)N(NC(=O)c2ccncc2)C1=O)=C\c1ccccc1	6	10	-77	-5	-32*
C[C@H](CO)N1C[C@H](C)[C@@H](CN(C)Cc2ccc(Cl)c(Cl)c2)OCCCC[C@H](C)Oc2ccc(N(C)C)cc2C1=O	·	0	12	43*	-6
O=C(CCS(=O)(=O)c1ccc(Br)cc1)N1CCCCCC1	10	61*	-4	-20	-2
CS(=O)(=O)N(CC(=O)N1CCCC1)Cc1ccc(Cl)cc1	-2	·	·	·	·
C[C@@H]1CN([C@@H](C)CO)C(=O)Cc2cc(NC(=O)CCCN(C)C)ccc2O[C@H]1CN(C)Cc1ccc(Oc2ccccc2)cc1	·	0	91*	39*	2
CN(C)c1ccc(C(=S)NC2CCCCC2)cc1	1	-2	-19	-1	9
CN(CCO)C(=O)c1c(NC(=O)c2ccccc2)sc2c1CCCC2	-1	-1	-3	-3	10
O=C(NCC1CCCCC1)C1(CC2CC(c3cccc(Br)c3)=NO2)CCNCC1 (centres undefined)	·	-1	-3	7	-47
CCOC(=O)c1cnc2ccc(OC)cc2c1Nc1ccc2c(c1)OCCO2	3	·	·	·	·
CCN(CC)S(=O)(=O)c1cccc(-c2n[nH]c(=S)n2/N=C/c2ccc(OC(F)F)cc2)c1	8	-3	-8	2	-18*
O=C(N/N=C/c1ccco1)c1cc(-c2ccc(Cl)cc2)n[nH]1	0	0	-11	6	-19*
C[C@H](CO)N1C[C@H](C)[C@H](CN(C)Cc2ccc(C(F)(F)F)cc2)OCCCC[C@H](C)Oc2ccc(NC(=O)Nc3ccc(C(F)(F)F)cc3)cc2C1=O	·	·	·	·	6
C[C@H]1CCCCO[C@H](CN(C)CC2CC2)[C@@H](C)CN([C@@H](C)CO)C(=O)c2cc(NC(=O)Nc3ccc4c(c3)OCO4)ccc2O1	·	1	36	35*	3
COc1ccccc1NC(=O)Nc1nn(C)c2cccc(N(C)C)c12	0	-4	-3	2	-30*
O=C(NCc1ccccc1)C(c1ccco1)N(C(=O)c1csnn1)C1CC1 (centres undefined)	43	-1	-3	41*	·
C/C=C/c1ccccc1[C@H]1[C@@H](C#N)N(C(=O)NC2CCCC2)[C@H]1CO	·	3	0	0	1
CO[C@@H]1CN(C)C(=O)c2ccc(NC(C)=O)cc2OC[C@H](C)N(C(=O)c2ccncc2)C[C@@H]1C	·	·	-5	-1	1
COCc1[nH][nH]c(=O)c1C=Nc1ccccc1	0	·	·	·	·
Cc1noc(C)c1NC(=O)N(C)C[C@H]1Oc2c(NC(=O)C3CCOCC3)cccc2C(=O)N([C@@H](C)CO)C[C@H]1C	·	0	4	-1	2
CC(=O)N1[C@@H]2c3ccc(-c4cccnc4)c(=O)n3C[C@H]1[C@H](CO)[C@H]2C(=O)N1CCc2ccccc2C1	·	-2	1	-1	0
COc1ccc(-c2c(C(=O)c3ccccc3)[nH]c(N)c2C(=O)NCc2ccccc2)cc1OC	·	-4	12	-1	-36*
SMILES	NSD2 inh	CASP6 VEID inh	RAD52 inh	MLL AF4-AF9 inh	Ecoli rRNA inh
CCc1noc(C)c1C(=O)Nc1ccc(S(=O)(=O)N2CCCC(C)C2)cc1 (centres undefined)	-2	42*	-6	-1	-18
COc1cccc(NC(=O)Nc2ccc3c(c2)C(=O)N(C)C[C@@H](OC)[C@H](C)CN[C@H](C)CO3)c1	·	0	59*	21	0
O=C(NNC(=O)c1cc2cc(OC(F)(F)F)ccc2[nH]1)c1cccc(C(F)(F)F)c1	0	-2	-2	2	-21*
Cc1cc(N2CCOCC2)nc2ccc(NC(=S)NCCN(C)C)cc12	3	·	43	2	8
O=C(Nc1ccccc1)c1nc[nH]c1C(=O)Nc1ccccc1F	·	49*	-7	-3	·
COc1ccc(-c2csc(NC(=O)c3cccs3)c2C(=O)O)cc1OC	-1	0	-14	-4	-34*
CCOC(=O)C(CCCCP(=O)(c1ccccc1)c1ccccc1)(NC(C)=O)C(=O)OCC	15	-1	-10	·	-6
COc1cccc(-c2cnc3c(c2)C(=O)N([C@@H](C)CO)C[C@@H](C)[C@@H](CN(C)C(=O)CN(C)C)O3)c1	·	0	21	-14	0
Oc1ccc(Br)cc1CNc1ccccn1	-1	2	2	-1	-16*
O=C(C[C@H]1CC[C@@H]2[C@H](COC[C@H](O)CN2Cc2ccncc2)O1)NCc1ccncc1	·	-1	10	-4	-1
N#Cc1c(-c2ccco2)ccn(Cc2cccc(F)c2)c1=O	·	3	-66	-2	-17*
COc1cc(C)c(CN2CCSCC2)cc1C	2	0	-6	-1	8
Cn1cccc1/C=C1\SC(=S)N(NC(=O)c2ccccc2)C1=O	11	0	-159	7	-7
Cc1ccc(/C(N)=N/OC(=O)c2cccc(F)c2)cc1	-4	·	·	·	·
O=C(COc1ccc2c3c(c(=O)oc2c1)CCC3)NC1CCN(Cc2ccccc2)CC1	11	1	-4	-2	-29*
COc1ccc(C(=O)Nc2ccc(S(=O)(=O)N3CCCC3)cc2)cc1	2	1	-12	1	-32*
COC(=O)[C@H]1[C@H](CO)[C@H]2Cn3c(ccc(-c4cccc(F)c4)c3=O)[C@H]2N1CC1CC1	·	1	-1	-2	-4
COc1ccc2c3c(n(C)c2c1)[C@@H](CO)NCC31CCN(Cc2ccc(-c3ccccn3)cc2)CC1	·	·	83*	?	-5
CCN(Cc1ccccc1)c1ccc(/C=N/NS(=O)(=O)c2ccc(C)c([N+](=O)[O-])c2)cc1	2	5	-63	-2	-34*
C[C@H]1CN([C@@H](C)CO)S(=O)(=O)c2ccc(-c3ccncc3)cc2O[C@H]1CN(C)C(=O)C1CCCCC1	·	·	·	·	-6
Cc1ccc(NC(=O)CCCCCC2NC(=O)NC2C)cc1 (centres undefined)	136*	5	0	97*	5
COc1cccc(NC(=O)C[C@@H]2CC[C@H]3[C@@H](COc4ccc(NC(=O)c5ccccc5F)cc4C(=O)N3C)O2)c1	·	0	1	-20	0
O=C1ON=C(c2ccc(Cl)cc2)/C1=C/c1ccc(O)cc1	1	15	-100	-3	-3
CN(C)CCCN1c2ccc3ccccc3c2Sc2cccc(Cl)c21	-1	0	33	33*	-65
Fc1ccc(Br)cc1C1C=C(c2ccc(Br)cc2)Nc2ncnn21 (centres undefined)	0	-1	-35	·	-30*
CC(=O)N(C)C[C@H]1Oc2ncc(C#CCc3ccccc3)cc2C(=O)N([C@H](C)CO)C[C@H]1C	·	0	-12	-2	·

Screening results (PubChem BioAssay)
